Experimental findings from ChEMBL document CHEMBL2218924, “A broad activity screen in support of a chemogenomic map for kinase signalling research and drug discovery” (Biochem J, 2013) are described below.

In assay [1] the target is Ribosomal protein S6 kinase alpha-1 (Homo sapiens) (UniProt Q15418). The conditions noted are these: at 1 µM.
The target is the same in assay [2]. The conditions noted are these: at 10 µM.
For assay [3], the target named is Ribosomal protein S6 kinase alpha-3 (Homo sapiens) (UniProt P51812). The conditions noted are these: at 1 µM.
Chain of Ribosomal protein S6 kinase alpha-3 (Homo sapiens) (P51812 whole entry): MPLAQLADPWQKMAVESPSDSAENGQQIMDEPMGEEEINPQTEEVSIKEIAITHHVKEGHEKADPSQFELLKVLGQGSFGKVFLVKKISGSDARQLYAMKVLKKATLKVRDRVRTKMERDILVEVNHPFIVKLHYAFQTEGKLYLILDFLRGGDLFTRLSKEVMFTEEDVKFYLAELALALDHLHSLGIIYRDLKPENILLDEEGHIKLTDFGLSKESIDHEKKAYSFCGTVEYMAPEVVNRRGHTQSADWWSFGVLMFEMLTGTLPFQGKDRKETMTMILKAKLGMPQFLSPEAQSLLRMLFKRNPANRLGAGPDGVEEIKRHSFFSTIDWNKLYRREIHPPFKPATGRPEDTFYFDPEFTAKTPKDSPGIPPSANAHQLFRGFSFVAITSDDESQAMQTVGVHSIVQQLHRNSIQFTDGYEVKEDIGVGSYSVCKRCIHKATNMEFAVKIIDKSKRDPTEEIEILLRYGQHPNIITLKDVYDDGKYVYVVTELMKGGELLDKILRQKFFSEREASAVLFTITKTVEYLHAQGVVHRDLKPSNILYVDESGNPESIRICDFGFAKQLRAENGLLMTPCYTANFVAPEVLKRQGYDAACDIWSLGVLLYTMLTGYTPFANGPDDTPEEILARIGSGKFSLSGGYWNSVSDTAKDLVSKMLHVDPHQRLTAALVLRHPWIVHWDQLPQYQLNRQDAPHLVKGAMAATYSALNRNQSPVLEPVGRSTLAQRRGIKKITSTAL
For assay [4] the target is unchanged. The conditions noted are these: at 10 µM.
In assay [5] the target is Ribosomal protein S6 kinase alpha-2 (Homo sapiens) (UniProt Q15349). Particulars: at 1 µM.
Chain of Ribosomal protein S6 kinase alpha-2 (Homo sapiens) (Q15349 whole entry): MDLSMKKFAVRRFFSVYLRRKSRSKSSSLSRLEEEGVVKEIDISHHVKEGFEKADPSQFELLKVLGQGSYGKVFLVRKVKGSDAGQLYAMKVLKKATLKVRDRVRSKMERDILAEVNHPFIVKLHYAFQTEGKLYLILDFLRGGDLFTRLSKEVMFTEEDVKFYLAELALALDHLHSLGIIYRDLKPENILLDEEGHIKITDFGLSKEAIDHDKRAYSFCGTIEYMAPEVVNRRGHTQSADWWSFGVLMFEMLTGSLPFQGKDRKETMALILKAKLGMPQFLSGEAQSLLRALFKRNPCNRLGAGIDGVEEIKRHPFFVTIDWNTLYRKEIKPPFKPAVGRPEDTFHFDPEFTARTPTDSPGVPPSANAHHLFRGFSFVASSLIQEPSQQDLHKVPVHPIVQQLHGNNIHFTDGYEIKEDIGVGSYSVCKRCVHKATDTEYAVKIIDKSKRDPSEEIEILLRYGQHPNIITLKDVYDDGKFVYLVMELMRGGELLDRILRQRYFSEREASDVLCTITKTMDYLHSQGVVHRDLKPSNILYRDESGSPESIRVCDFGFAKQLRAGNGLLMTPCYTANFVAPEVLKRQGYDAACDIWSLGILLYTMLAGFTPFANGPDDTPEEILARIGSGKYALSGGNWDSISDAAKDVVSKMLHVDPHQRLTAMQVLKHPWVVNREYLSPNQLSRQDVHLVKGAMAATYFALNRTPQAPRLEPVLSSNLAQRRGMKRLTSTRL
For assay [6] the target is unchanged. The conditions noted are these: at 10 µM.
The target in assay [7] is Ribosomal protein S6 kinase alpha-6 (Homo sapiens) (UniProt Q9UK32). The conditions noted are these: at 1 µM.
Chain of Ribosomal protein S6 kinase alpha-6 (Homo sapiens) (Q9UK32 whole entry): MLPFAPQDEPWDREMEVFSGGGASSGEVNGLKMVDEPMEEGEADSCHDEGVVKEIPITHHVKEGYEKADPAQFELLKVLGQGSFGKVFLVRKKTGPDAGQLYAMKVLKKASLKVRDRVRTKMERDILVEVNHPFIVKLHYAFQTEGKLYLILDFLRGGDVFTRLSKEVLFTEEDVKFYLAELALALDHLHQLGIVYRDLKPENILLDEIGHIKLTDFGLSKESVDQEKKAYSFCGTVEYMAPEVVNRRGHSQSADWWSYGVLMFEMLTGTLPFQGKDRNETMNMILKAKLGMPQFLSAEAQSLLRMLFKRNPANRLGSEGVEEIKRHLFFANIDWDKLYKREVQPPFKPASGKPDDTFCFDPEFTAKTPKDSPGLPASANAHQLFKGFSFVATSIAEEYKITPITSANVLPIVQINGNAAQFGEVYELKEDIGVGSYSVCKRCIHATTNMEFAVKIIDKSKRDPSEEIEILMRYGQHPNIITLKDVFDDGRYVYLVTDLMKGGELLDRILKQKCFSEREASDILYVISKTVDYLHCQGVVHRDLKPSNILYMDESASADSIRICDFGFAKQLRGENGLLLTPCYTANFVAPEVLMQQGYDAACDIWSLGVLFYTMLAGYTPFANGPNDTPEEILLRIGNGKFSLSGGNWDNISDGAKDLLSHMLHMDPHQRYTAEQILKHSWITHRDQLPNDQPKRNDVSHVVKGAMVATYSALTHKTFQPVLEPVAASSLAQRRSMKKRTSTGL
For assay [8] the target is unchanged. Particulars: at 10 µM.
The target in assay [9] is Mitogen-activated protein kinase 14 (Homo sapiens) (UniProt Q16539). The conditions noted are these: at 1 µM.
Chain of Mitogen-activated protein kinase 14 (Homo sapiens) (Q16539 whole entry): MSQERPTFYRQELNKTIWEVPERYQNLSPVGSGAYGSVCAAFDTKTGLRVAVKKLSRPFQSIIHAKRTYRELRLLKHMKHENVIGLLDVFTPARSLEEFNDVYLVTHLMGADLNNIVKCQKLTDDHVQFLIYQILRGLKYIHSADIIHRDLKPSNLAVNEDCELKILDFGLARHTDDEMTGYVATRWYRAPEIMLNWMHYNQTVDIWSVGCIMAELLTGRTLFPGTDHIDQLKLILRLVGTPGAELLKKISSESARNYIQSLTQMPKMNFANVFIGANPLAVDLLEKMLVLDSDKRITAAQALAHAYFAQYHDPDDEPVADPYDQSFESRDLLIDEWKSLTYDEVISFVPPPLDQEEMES
The target is the same in assay [10]. Particulars: at 10 µM.

The structures appear in SMILES notation.

Chain of Ribosomal protein S6 kinase alpha-1 (Homo sapiens) (Q15418 whole entry): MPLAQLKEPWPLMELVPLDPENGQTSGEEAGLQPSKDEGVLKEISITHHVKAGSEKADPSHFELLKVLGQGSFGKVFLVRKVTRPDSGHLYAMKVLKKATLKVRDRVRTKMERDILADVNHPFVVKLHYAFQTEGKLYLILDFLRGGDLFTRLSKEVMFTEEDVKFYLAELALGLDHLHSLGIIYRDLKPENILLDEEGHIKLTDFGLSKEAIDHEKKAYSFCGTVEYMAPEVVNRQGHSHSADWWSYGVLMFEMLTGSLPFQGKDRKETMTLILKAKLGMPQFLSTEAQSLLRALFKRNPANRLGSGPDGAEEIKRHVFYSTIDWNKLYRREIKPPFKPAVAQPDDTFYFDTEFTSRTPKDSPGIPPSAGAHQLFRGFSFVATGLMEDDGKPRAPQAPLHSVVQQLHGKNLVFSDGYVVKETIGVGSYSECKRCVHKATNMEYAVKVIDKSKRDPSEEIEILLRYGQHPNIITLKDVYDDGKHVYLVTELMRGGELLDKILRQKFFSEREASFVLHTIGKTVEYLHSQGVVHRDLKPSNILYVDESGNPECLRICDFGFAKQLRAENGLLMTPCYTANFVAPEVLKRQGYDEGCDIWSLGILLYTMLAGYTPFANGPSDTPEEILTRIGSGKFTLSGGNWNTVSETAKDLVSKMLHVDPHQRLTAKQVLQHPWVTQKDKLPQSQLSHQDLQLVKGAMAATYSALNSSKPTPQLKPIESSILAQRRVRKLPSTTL

Regarding `Nc1ncnc2c1c(-c1ccc(Oc3ccccc3)cc1)cn2C1CCCC1`, the residual activity in assay [1] was found to be 123%; in assay [2] it was 39%; in assay [3], 65%; in assay [4], 37%; in [5] it was 106%; in assay [6] it was 69%. The residual activity in assay [7] came out at 91%; in assay [8] it was 76%; in [9], 86%; in assay [10], 63%.

For the compound `O=C1NC(=O)C(c2c[nH]c3ccccc23)=C1c1c[nH]c2ccccc12`, the residual activity in assay [1] turned out to be 22%; in [2] it was 3%; in [3], 27%; in assay [4] it was 3%; in assay [5], 5%; in assay [6], 0%. Also, the residual activity in assay [7] amounted to 9%; in assay [8] it was 1%; in assay [9], 98%; in assay [10] it was 73%.

Consider `NC(=O)Nc1sc(-c2ccc(F)cc2)cc1C(N)=O`, for which the residual activity in [1] came to 85%; in assay [2], 33%; in assay [3] it was 33%; in [4], 9%; in [5], 30%; in assay [6] it was 7%. Further, the residual activity in assay [9] worked out at 91%; in assay [10] it was 77%.

Turning to `O=c1cc(N2CCOCC2)oc2c1ccc1ccccc12`, the residual activity in [1] was 108%; in assay [2] it was 97%; in assay [3] it was 57%; in assay [4], 46%; in assay [5], 109%; in assay [6], 99%. The residual activity in [7] was found to be 110%; in assay [8], 101%; in assay [9], 100%; in assay [10], 92%.

On to `COc1ccc2c(c1)c(C1=C(c3c[nH]c4ccccc34)C(=O)NC1=O)cn2CCCN(C)C`, for which the residual activity in assay [1] is 6%; in assay [2] it was 1%; in [3], 2%; in assay [4] it was -1%; in assay [5], 0%; in assay [6] it was -2%. Further, the residual activity is 4% in [7] and 2% in assay [8].

Take `CCN(CC)CCNC(=O)c1c(C)[nH]c(/C=C2\C(=O)Nc3ccc(Cl)cc32)c1C`: the residual activity is 11% in assay [1]; 2% in assay [2]; 11% in assay [3]; 1% in assay [4]; 9% in assay [5]; 1% in [6]. Besides, the residual activity was 14% in assay [7], 9% in [8], 82% in [9] and 52% in assay [10].

As to `O=C(CCCc1ccc(-c2ccccc2F)cc1)Nc1ccc(O)cc1`, the residual activity in assay [1] was found to be 90%; in assay [2], 89%; in [3], 111%; in [4], 129%; in assay [5], 97%; in assay [6], 86%. Moreover, the residual activity in assay [7] was 104%; in assay [8], 96%; in assay [9] it was 91%; in assay [10], 59%.

With `Oc1cccc(-c2nc(N3CCOCC3)c3oc4ncccc4c3n2)c1`, the residual activity in [1] was 141%; in assay [2] it was 98%; in assay [3], 70%; in [4] it was 64%.

For `Cn1c2ccccc2c2c3c(c4c5ccccc5n(CCC#N)c4c21)CNC3=O`, the residual activity in assay [1] is 7%; in assay [2] it was 4%; in assay [3], 1%; in assay [4] it was 1%; in assay [5], 0%; in assay [6] it was -1%. Also, the residual activity in assay [7] and in [8] was 4% each time.

As to `c1ccc(-c2cnc(Nc3ccc(OCCN4CCCC4)cc3)s2)cc1`, the residual activity came to 121% in [1]; 66% in assay [2]; 56% in assay [3]; 36% in [4]; 72% in assay [7]; 58% in [8].

As to `O=C(c1cc2cc(O)ccc2[nH]1)c1cc2cc(O)ccc2[nH]1`, the residual activity in [1] stood at 40%; in [2], 9%; in assay [3], 30%; in assay [4] it was 4%; in [5], 13%; in [6] it was 2%. Moreover, the residual activity was 26% in [7], 10% in assay [8], 75% in [9] and 73% in assay [10].

Turning to `O=C1NC(=O)c2c1c1c3ccccc3[nH]c1n1cncc21`, the residual activity worked out at 58% in assay [1]; 43% in assay [2]; 57% in [3]; 24% in assay [4]; 33% in [5]; 15% in assay [6]. The residual activity was found to be 37% in assay [7], 36% in assay [8], 93% in assay [9] and 87% in assay [10].

Consider `Nc1ncnc2[nH]nc(Nc3ccc(F)cc3)c12`, for which the residual activity in assay [1] was 106%; in [2] it was 64%; in assay [3] it was 42%; in assay [4], 24%; in [5] it was 59%; in assay [6] it was 17%. In addition, the residual activity in [7] was 48%; in assay [8], 30%; in assay [9], 78%; in assay [10], 47%.

With `CSc1nc(-c2ccc(F)cc2)c(-c2ccnc(NC(C)c3ccccc3)c2)[nH]1` (centres undefined), the residual activity in [1] is 82%; in assay [2], 74%; in assay [3], 81%; in [4] it was 50%; in [5], 40%; in [6], 42%. For the same compound, the residual activity in assay [7] was 86%; in assay [8], 69%; in [9] it was -1%; in assay [10], 0%.

As for `O=C(Nc1ccc(Cl)cc1)c1ccccc1NCc1ccncc1`, the residual activity in assay [1] was 129%.

As to `O=C1NC(=O)C(c2cn(CCCO)c3ncccc23)=C1c1cnccn1`, the residual activity in assay [1] was 98%; in assay [2], 99%; in assay [3], 41%; in [4] it was 45%; in assay [5], 63%; in assay [6] it was 55%. Further, the residual activity in assay [7] came to 83%; in assay [8] it was 65%; in assay [9], 82%; in assay [10] it was 92%.

With `COc1cc2c(cc1OC)-c1n[nH]c(Nc3cccc(F)c3)c1C2`, the residual activity in assay [1] came out at 112%; in [2], 79%; in [3] it was 63%; in assay [4], 39%; in assay [6], 63%; in assay [7] it was 105%. The residual activity in [9] is 69%; in assay [10] it was 44%.

As for `CCCCc1c(-c2ccc(OC)cc2)[nH]c2nccnc12`, the residual activity is 122% in assay [1]; 109% in [2]; 55% in assay [3]; 52% in assay [4]; 70% in assay [5]; 70% in assay [6]. For the same compound, the residual activity in [7] was found to be 89%; in assay [8] it was 100%.

Take `COc1cc2nccc(Oc3ccc(NC(=O)Nc4cc(C)on4)c(Cl)c3)c2cc1OC`: the residual activity amounted to 105% in assay [1]; 77% in assay [2]; 60% in [3]; 35% in [4]; 99% in [7].

`O=C1Nc2ccc(Cl)cc2/C1=C/c1cc(Cl)c(O)c(Cl)c1`: the residual activity was determined as 94% in assay [1]; 29% in assay [2]; 68% in [3]; 20% in assay [4]; 88% in assay [5]; 36% in assay [6]. The residual activity was 77% in [7], 55% in assay [8], 54% in assay [9] and 10% in [10].

On to `CCCC(=O)Oc1ccc2[nH]c(C(=O)c3cc4ccccc4[nH]3)cc2c1`, for which the residual activity in assay [1] was 129%; in assay [2], 99%; in assay [3], 122%; in assay [4], 93%; in assay [5], 102%; in [6], 90%. For the same compound, the figures for the residual activity in assay [9] and in assay [10] were 79% and 81%, respectively.

Turning to `Cc1cc(C)c(/C=C2\C(=O)Nc3ccccc32)[nH]1`, the residual activity in assay [1] was determined as 51%; in assay [2] it was 11%; in assay [3], 26%; in assay [4], 5%; in [5], 27%; in assay [6], 4%. Besides, the residual activity in assay [7] came to 38%; in assay [8], 17%; in assay [9], 79%; in [10], 98%.

Turning to `CN(C)S(=O)(=O)c1ccc2c(c1)/C(=C/c1cc3c([nH]1)CCCC3)C(=O)N2`, the residual activity in [1] was determined as 95%; in assay [2], 95%; in assay [3] it was 61%; in assay [4], 42%; in [5], 36%; in [6] it was 17%. Besides, the residual activity in assay [7] was 84%; in assay [8], 89%; in [9], 87%; in assay [10], 86%.

Turning to `COc1ccc(CNC(=O)Nc2ncc([N+](=O)[O-])s2)cc1`, the residual activity in assay [1] is 136%; in assay [2], 109%.

As for `Nc1nc(Nc2ccc(S(N)(=O)=O)cc2)nn1C(=O)c1c(F)cccc1F`, the residual activity in [1] is 28%; in assay [2], 8%; in assay [3], 32%; in assay [4] it was 8%; in assay [5], 19%; in assay [6], 4%. Also, the residual activity came out at 27% in [7] and 2% in [8].

In the case of `CC(C)(C)n1nc(Cc2cccc3ccccc23)c2c(N)ncnc21`, the residual activity in assay [1] was 107%; in assay [2], 65%; in assay [3], 112%; in assay [4], 80%; in assay [5], 99%; in assay [6], 85%. The residual activity in assay [7] came to 113%; in assay [8], 77%; in assay [9] it was 41%; in assay [10], 7%.
